Out of some 360,000 compounds screened, about 11,000 (3.1%) were called active. Not shown: some 2% with an inconclusive outcome. The list comes from a sample in which actives are over-represented; it also holds similar structures and randomly drawn compounds. Values without a mark were called inactive. No stated cut-off is given here; in the data, active means fluorescence intensity above about 16000; inconclusive means no clear call, values can overlap the other calls; inactive means below that.
Test: compound fluorescence in toxin protease inhibitor counterscreen, primary screen, artefact control for toxin protease inhibitor project, biochemical, multiplex microsphere, HTS (AID 624483)
Conditions: compound autofluorescence counterscreen, microsphere flow cytometry; active compounds read high

Q: With CN1OC[C@@H]2CN(C(=O)c3cccc4ccccc34)[C@H](c3ccc(N4CCCCC4)cc3)C[C@@H]21 as the molecule, how does the fluorescence intensity read?
A: 11700

Q: Which fluorescence intensity does the source give for C[N+](C)(C)CCNC(=O)c1c[nH]c2ccccc12 here?
A: 5520

Q: For COc1ccc2c(c1)C(C)=CC(C)(C)N2C(=O)CNCc1ccc2c(c1)OCO2, which fluorescence intensity is on record?
A: 21400 (active)

Q: Which fluorescence intensity does the source give for Cc1ccn(-c2cccc(-n3ccc(C)n3)n2)n1 here?
A: 2160

Q: For COc1ccc(/C=C/C(=O)c2c(O)cc(OC)cc2OC)cc1, which fluorescence intensity is on record?
A: 5700

Q: For O=C(NCc1ccc(F)cc1)C(c1ccccc1)N(C(=O)c1csnn1)C1CC1 (stereo unspecified), which fluorescence intensity is on record?
A: 2770

Q: Which fluorescence intensity does the source give for O=C1C2(c3ccccc3)CN(CCCO)CC1(c1ccccc1)CN(CCCO)C2 here?
A: 10600

Q: Which fluorescence intensity does the source give for C=C(C)CSc1nnc(-c2ccc(C)cc2)n1N here?
A: 9220

Q: With CN(C)C(=O)c1cccc(-c2cnc3c(NC=O)cc(-c4ccc(F)cc4)cn23)c1 as the molecule, how does the fluorescence intensity read?
A: 3680

Q: With Cc1nc(C)c(C(=O)Nc2ccc(C)c(F)c2)o1 as the molecule, how does the fluorescence intensity read?
A: 20400 (active)

Q: With CCOC(=O)C(C)Sc1nc2ccccc2c(=O)n1CC1CCCCC1 (stereo unspecified) as the molecule, how does the fluorescence intensity read?
A: 19900 (active)

Q: Which fluorescence intensity does the source give for CC1(C)CC(=O)C=C(NCCCN2CCCC2=O)C1 here?
A: 10600

Q: With CN(C(=O)CN1C(=O)CCSc2ccc(S(=O)(=O)N3CCCC3)cc21)c1ccccc1 as the molecule, how does the fluorescence intensity read?
A: 5730

Q: For CCN(CC)CC1(O)CCN(C(=O)c2ccc(Cl)c(Cl)c2)CC1, which fluorescence intensity is on record?
A: 4500

Q: With C/C(=N/OC(=O)c1c(-c2c(F)cccc2Cl)noc1C)c1cnccn1 as the molecule, how does the fluorescence intensity read?
A: 3970

Q: For Cc1ccc(C(=O)c2ccc(N3CCN(C)CC3)c([N+](=O)[O-])c2)cc1, which fluorescence intensity is on record?
A: 2490

Q: With N#C/C=C\Oc1ccc(Cl)cc1N as the molecule, how does the fluorescence intensity read?
A: 23100 (active)

Q: With CN(C)CCN(Cc1ccccc1)S(=O)(=O)c1csc(C(N)=O)c1 as the molecule, how does the fluorescence intensity read?
A: 5470

Q: For CCOC(=O)c1ccc(N2C(=O)CC(N3CCN(C(=O)c4ccccc4)CC3)C2=O)cc1 (stereo unspecified), which fluorescence intensity is on record?
A: 2610

Q: With CC(C(=O)NC1CCCC1)N1CCN(S(=O)(=O)c2ccccc2Cl)CC1 (stereo unspecified) as the molecule, how does the fluorescence intensity read?
A: 4750

Q: Which fluorescence intensity does the source give for COC(=O)c1c(C)[nH]c(C(=O)NCCc2ccc(S(N)(=O)=O)cc2)c1C here?
A: 3790

Q: Which fluorescence intensity does the source give for CCOc1ccc(S(=O)(=O)N2CCCCCC2)c2ccccc12 here?
A: 16700 (active)

Q: With O=C(c1ccc(F)cc1)N1CCC(C(=O)N2CCN(S(=O)(=O)c3ccccc3Br)CC2)CC1 as the molecule, how does the fluorescence intensity read?
A: 6500

Q: With CCN(CC)C(=O)c1sc2nc(-c3ccccc3)ccc2c1N as the molecule, how does the fluorescence intensity read?
A: 4300

Q: Which fluorescence intensity does the source give for Cc1noc(NS(=O)(=O)c2ccc(N3CC(O)=C(c4ccccc4)C3=N)cc2)c1C here?
A: 2440

Q: With O=C(NCc1cccnc1)C12CC3CC(CC(C3)C1)C2 as the molecule, how does the fluorescence intensity read?
A: 3100

Q: With CCCCOc1ccc(Cl)cc1CSc1nncn1N as the molecule, how does the fluorescence intensity read?
A: 20700 (active)

Q: For Cc1ccc(S(=O)(=O)N2CCCCC2)cc1NC(=O)CCNC(=O)c1ccccc1Cl, which fluorescence intensity is on record?
A: 3400

Q: Which fluorescence intensity does the source give for CC(=O)/C(=N\Nc1ccc(Cl)cc1Cl)Sc1cccc2cccnc12 here?
A: 7970

Q: For O=C(Nc1ccc(N2CCN(C(=O)C3CC3)CC2)cc1)c1cccs1, which fluorescence intensity is on record?
A: 2520

Q: Which fluorescence intensity does the source give for O=C(NCCCn1ccnc1)c1cc(-c2ccccc2)on1 here?
A: 3190

Q: For O=C(CC1Nc2ccccc2NC1=O)Nc1ccccc1 (stereo unspecified), which fluorescence intensity is on record?
A: 3710

Q: With CCNC(=O)c1cc2c(c(-c3cccc(-c4cncnc4)c3)n1)[C@H](CCO)N(C(C)=O)C2 as the molecule, how does the fluorescence intensity read?
A: 6050

Q: With CCCCc1nc(SCC(=O)Nc2nnc(C(C)C)s2)n[nH]1 as the molecule, how does the fluorescence intensity read?
A: 5330

Q: Which fluorescence intensity does the source give for CCCCn1nnnc1C(c1cccc(OC)c1OC)N1CCN(C/C=C/c2ccccc2)CC1 (stereo unspecified) here?
A: 5960

Q: For COc1cccc(C(=O)NNC(=O)/C=C/c2ccccc2)c1, which fluorescence intensity is on record?
A: 6790

Q: With Cc1nn(CC2CC2)c(=O)n1N(C)c1ncc(C(F)(F)F)cc1Cl as the molecule, how does the fluorescence intensity read?
A: 4280

Q: For Cc1cccc(-n2c(N)c(C(=O)N3CCN(C)CC3)sc2=S)c1, which fluorescence intensity is on record?
A: 2920

Q: For Cn1c2c(c(=O)n(C)c1=O)C(c1cccc(F)c1)C(C#N)=C(N)O2 (stereo unspecified), which fluorescence intensity is on record?
A: 4470

Q: Which fluorescence intensity does the source give for Cc1ccc(C(C)C)c(OCc2nnc(SCC(=O)Nc3nccs3)n2C)c1 here?
A: 17800 (active)

Q: Which fluorescence intensity does the source give for NNC(=O)CSc1nnc(-c2ccccc2)n1-c1ccccc1 here?
A: 3710

Q: Which fluorescence intensity does the source give for CCN(CCN(C)C)C(=O)c1ccc2nc(C)c(N(C)C(=O)CCc3ccccc3)n2c1 here?
A: 3720

Q: For CC1CCN(C(=O)c2ccc(S(=O)(=O)Cc3cc(F)ccc3F)c([N+](=O)[O-])c2)CC1, which fluorescence intensity is on record?
A: 2510

Q: With CCCCCC(=O)Nc1ccc(-c2cn3cccnc3n2)cc1 as the molecule, how does the fluorescence intensity read?
A: 4250

Q: Which fluorescence intensity does the source give for COC(=O)c1[nH]c2ccccc2c1NS(=O)(=O)c1ccc(OC)cc1OC here?
A: 20900 (active)

Q: Which fluorescence intensity does the source give for O=C(Nc1cccc2cccnc12)c1ccc2sc([C@H]3C[C@H](O)[C@@H](CO)O3)nc2c1 here?
A: 3070

Q: For Cc1ccc(S(=O)(=O)C(C#N)c2nc3ccccc3nc2N2CCCC2)cc1C (stereo unspecified), which fluorescence intensity is on record?
A: 19400 (active)

Q: With O=C(CSCc1ccccc1Cl)NNC(=O)c1ccccc1 as the molecule, how does the fluorescence intensity read?
A: 18500 (active)

Q: For O=C(Nc1ccc(-c2nnc(-c3ccccc3)o2)cc1)C1CCCO1 (stereo unspecified), which fluorescence intensity is on record?
A: 23500 (active)

Q: For Cc1sc2ccccc2c1CNC[C@H]1O[C@@H](n2ccc(=O)[nH]c2=O)[C@H](O)[C@@H]1O, which fluorescence intensity is on record?
A: 6010

Q: For O=C(NCc1ccccc1)C1C(=O)N(Cc2ccccc2)C(=O)C1C1(O)CCCC1 (stereo unspecified), which fluorescence intensity is on record?
A: 8420

Q: Which fluorescence intensity does the source give for CCCS(=O)(=O)NC(=O)C1(C)CCN(C(=O)c2sccc2C)C1 (stereo unspecified) here?
A: 3570

Q: With CC1(C(=O)NS(=O)(=O)c2cccc(F)c2)CCN1C(=O)c1cccc2ccccc12 (stereo unspecified) as the molecule, how does the fluorescence intensity read?
A: 2920

Q: For CC1(C(=O)NCc2ccc3c(c2)OCO3)CCN1C(=O)Cc1cccc2ccccc12 (stereo unspecified), which fluorescence intensity is on record?
A: 2930

Q: For COc1ccc(NC(=O)NCc2ccc3c(c2)OCO3)c(OC)c1, which fluorescence intensity is on record?
A: 5960

Q: For COc1ccc(S(=O)(=O)Nc2cc(C)on2)cc1NC(C)=O, which fluorescence intensity is on record?
A: 4100

From PubChem BioAssay AID624483 (NMMLSC, 2012)
